These results are taken from PubChem BioAssay (NCATS).

Records with an inconclusive call do not appear. Active and inactive are the calls of the source. The call rests on the fitted dose curve; in most records, active means well fitted cell-killing curve with a large enough effect; inconclusive means small, poorly fitted or top-dose-only effect, or effect the other way; inactive means no such curve, though single readings can be large or run the other way.
Potency means the concentration at half of the fitted maximal effect.

The first assay can be described thus: Quantitative High-Throughput drug screen in 47 multiple myeloma cell lines against the NCATS MIPE library collection: KMS34_JCRB cell viability assay (AID 1918985). Further: nearly all actives have a fitted effect of over 40% in size. Particulars: KMS34 myeloma viability, CellTiter-Glo ATP luminescence, 48 h; series mostly up to 45.8 µM. Summed up: (§1)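 Plated at 500 cells per well, myeloma lines received MIPE 4.0 compounds by pin tool. Following 48 h culture at 37 °C, CellTiter-Glo luminescence gave viability relative to DMSO and media-only controls.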
For orientation: In ATP-based viability assays light output follows the ATP content of the culture.
As to `CCCCC(CC)COC(=O)C(C#N)=C(c1ccccc1)c1ccccc1` (stereo not drawn), the Potency entry is “inactive”.

Consider `CN1CCC(=C2c3ccccc3CCc3sccc32)CC1`, for which the Potency entry was “inactive”.

Turning to `O=C(NCCO[N+](=O)[O-])c1cccnc1`, the Potency result was “inactive”.

In the case of `CN(C)C(=O)[C@H](O)[C@H](Cc1ccccc1)NC(=O)c1cc2cc(Cl)ccc2[nH]1`, the Potency was 935 nM (active).

The nature of another assay: Quantitative High-Throughput drug screen in 47 multiple myeloma cell lines against the NCATS MIPE library collection: OCIMY7_PLB cell viability assay (AID 1918987). Further: nearly all actives have a fitted effect of over 65% in size. As to conditions: OCI-MY7 myeloma viability, CellTiter-Glo ATP, 48 h; series mostly up to 45.8 µM. In short, it runs like this: as §1
For `Nc1cc(C(Cl)=C(Cl)Cl)c(S(N)(=O)=O)cc1S(N)(=O)=O`, the Potency was 11.8 µM (active).

As to `C[C@@H](N)C1CCC(C(=O)Nc2ccncc2)CC1` (stereo partly drawn), the Potency was 11.8 µM (active).

For `Cc1ccc(C)c(OCCCC(C)(C)C(=O)O)c1`, the Potency was 18.7 µM (active).

For the compound `O=C1c2c(O)cc(O)cc2OC(c2ccc(O)c(O)c2)C1O` (stereo not drawn), the Potency was 14.8 µM (active).

Consider `COc1cc(Nc2c(C#N)cnc3cc(OCCCN4CCN(C)CC4)c(OC)cc23)c(Cl)cc1Cl`, for which the Potency was 0.743 µM (active).

Take `CCN(CC)C(=S)SSC(=S)N(CC)CC`: the Potency was 0.001 µM (active).

Regarding `CCN(CC)CCOc1ccc(Cc2ccccc2)cc1`, the Potency entry is “inactive”.

With `Cc1cccc(C)c1OCC(=O)N[C@@H](Cc1ccccc1)[C@@H](O)C[C@H](Cc1ccccc1)NC(=O)[C@H](C(C)C)N1CCCNC1=O`, the Potency was 11.8 µM (active).

As to `COc1ccc2cc([C@H](C)C(=O)O)ccc2c1`, the Potency is 33.2 µM (active).

On to `CS(=O)(=O)OCCCCOS(C)(=O)=O`, for which the Potency result is “inactive”.

For the compound `CC(C)C[C@H](NC(=O)[C@H](Cc1ccccc1)NC(=O)c1cnccn1)B(O)O`, the Potency is 0.001 µM (active).

For `CCCCC(CC)COC(=O)C(C#N)=C(c1ccccc1)c1ccccc1` (stereo not drawn), the Potency entry is “inactive”.

On to `N[C@@H](Cc1cc(I)c(Oc2cc(I)c(O)c(I)c2)c(I)c1)C(=O)O`, for which the Potency result was “inactive”.

With `Cc1cccc(CN2CCN(C(c3ccccc3)c3ccc(Cl)cc3)CC2)c1` (stereo not drawn), the Potency was 9.35 µM (active).

As for `CN(C)C(=O)[C@H](O)[C@H](Cc1ccccc1)NC(=O)c1cc2cc(Cl)ccc2[nH]1`, the Potency was 2.96 µM (active).

On to `O=C(O)c1cc(=O)c2c(OCC(O)COc3cccc4oc(C(=O)O)cc(=O)c34)cccc2o1`, for which the Potency result is “inactive”.

Another assay is described as follows: Quantitative High-Throughput drug screen in 47 multiple myeloma cell lines against the NCATS MIPE library collection: OCIMY5_PLB cell viability assay (AID 1918988). Further: nearly all actives have a fitted effect of over 65% in size. Particulars: OCI-MY5 myeloma viability, ATP luminescence, 48 h; series mostly up to 45.8 µM. Summed up: as §1
With `C=CCc1cc(OC)c(O)c(C(=O)NCCO)c1`, the Potency result is “inactive”.

On to `CC(=O)O[C@H]1C(=O)[C@@]2(C)C([C@H](OC(=O)c3ccccc3)[C@]3(O)C[C@H](OC(=O)[C@H](O)[C@@H](NC(=O)c4ccccc4)c4ccccc4)C(C)=C1C3(C)C)[C@]1(OC(C)=O)CO[C@@H]1C[C@@H]2O` (stereo partly drawn), for which the Potency entry is “inactive”.

Turning to `COc1cc(OC)c(C(=O)CCCN2CCCC2)c(OC)c1`, the Potency result is “inactive”.

Regarding `CN1C(C(=O)Nc2ccccn2)=C(O)c2sccc2S1(=O)=O`, the Potency was 6.62 µM (active).

Consider `CCN(CCO)CCCC(C)Nc1ccnc2cc(Cl)ccc12` (stereo not drawn), for which the Potency result is “inactive”.

For `CCc1nc(N)nc(N)c1-c1ccc(Cl)cc1`, the Potency result was “inactive”.

On to `CC1(C)CCC(C)(C)c2cc(NC(=O)c3ccc(C(=O)O)cc3)ccc21`, for which the Potency was 1.66 µM (active).

Take `C[C@@H](N)C1CCC(C(=O)Nc2ccncc2)CC1` (stereo partly drawn): the Potency is 11.8 µM (active).

Consider `O=C1c2c(O)cc(O)cc2OC(c2ccc(O)c(O)c2)C1O` (stereo not drawn), for which the Potency entry was “inactive”.

Turning to `COc1cc(Nc2c(C#N)cnc3cc(OCCCN4CCN(C)CC4)c(OC)cc23)c(Cl)cc1Cl`, the Potency was 18.7 µM (active).

Take `CCN(CC)C(=S)SSC(=S)N(CC)CC`: the Potency was 0.0059 µM (active).

For `CCN(CC)CCOc1ccc(Cc2ccccc2)cc1`, the Potency was 11.8 µM (active).

Take `COc1cc(C(C)=O)ccc1OCCCN1CCC(c2noc3cc(F)ccc23)CC1`: the Potency was 6.62 µM (active).

Turning to `Cc1cccc(C)c1OCC(=O)N[C@@H](Cc1ccccc1)[C@@H](O)C[C@H](Cc1ccccc1)NC(=O)[C@H](C(C)C)N1CCCNC1=O`, the Potency result was “inactive”.

Take `CC(=O)N1CCN(c2ccc(OC[C@H]3CO[C@](Cn4ccnc4)(c4ccc(Cl)cc4Cl)O3)cc2)CC1`: the Potency was 18.7 µM (active).

In the case of `CCCOc1ccc2nc(NC(=O)OC)[nH]c2c1`, the Potency was 0.0026 µM (active).

For the compound `COc1ccc2cc([C@H](C)C(=O)O)ccc2c1`, the Potency is 20.9 µM (active).

On to `CS(=O)(=O)OCCCCOS(C)(=O)=O`, for which the Potency is 5.9 µM (active).

On to `CC(C)C[C@H](NC(=O)[C@H](Cc1ccccc1)NC(=O)c1cnccn1)B(O)O`, for which the Potency is 0.0047 µM (active).

With `CN1CCC(=C2c3ccccc3CCc3sccc32)CC1`, the Potency result is “inactive”.

For `O=C(NCCO[N+](=O)[O-])c1cccnc1`, the Potency result is “inactive”.

On to `Cc1cccc(CN2CCN(C(c3ccccc3)c3ccc(Cl)cc3)CC2)c1` (stereo not drawn), for which the Potency was 20.9 µM (active).

For the compound `CN(C)C(=O)[C@H](O)[C@H](Cc1ccccc1)NC(=O)c1cc2cc(Cl)ccc2[nH]1`, the Potency is 13.2 µM (active).
